Source: ChEMBL document CHEMBL4513216, “Probing the Open Global Health Chemical Diversity Library for Multistage-Active Starting Points for Next-Generation Antimalarials” (ACS Infect Dis, 2020)
Hit rate of the full screen: of about 69,000 compounds, about 8,600 (12%) showed an effect of 50% or more. Shown is part of a subset that was picked to be rich in strong results.

system: Plasmodium berghei; assay: Screen against P. berghei liver stage (PbLuc), transformed with Luciferase, at 10uM; assay type: functional, HepG2; conditions: tested at 10 uM

| Compound | INHIBITION |
| --- | --- |
| O=C(NCCCNc1ccc(C(F)(F)F)cn1)c1ccccc1 | 10.65% |
| COCC(=O)N1CCC2(CC1)CC(COC)N(Cc1ccccn1)C2 (stereo not drawn) | 26.7% |
| CN(c1ccc(CNC(=O)c2c[nH]c(=O)c(Cl)c2)cc1)C1CCCCC1 | 77.6% |
| CNC(=O)COC1COC2(CCN(Cc3cccnc3)CC2)C1 (stereo not drawn) | 67.3% |
| Nc1nonc1C(=O)N1Cc2ccccc2OC2(CCOCC2)C1 | 8.72% |
| CN(C(=O)CN1CCCC1Cc1ccccc1)c1ccccc1 (stereo not drawn) | 68% |
| CN(Cc1cccc(C#N)c1)c1ncc(C(N)=O)cc1Cl | 66.3% |
| c1csc(CN2CCc3onc(Cn4cccc4)c3C2)c1 | 2.41% |
| Cc1cc(CN(C)CCN(C)c2ccccc2)no1 | 82.4% |
| CC(C)[C@@H]1CN(C(=O)c2ccsc2)C[C@H]1C(=O)O | 30.9% |
| CCN(Cc1cccnc1)C1CCN(c2ccccc2)C1=O (stereo not drawn) | -2.27% |
| COc1cc(-c2nc(CN(CCO)CCO)c(C)o2)ccc1F | 22.5% |
| Cn1c(NCC(O)c2ccc(Cl)cc2)c(C#N)c(=O)n(C)c1=O (stereo not drawn) | 19.4% |
| CC(CNC(=O)NCCCc1cc(N)n(-c2ccccc2)n1)N(C)C (stereo not drawn) | 30.3% |
| Cc1nc(C)n(CC2CCCN(Cc3noc(C)n3)C2)n1 (stereo not drawn) | 56.6% |
| Cc1cc(S(=O)(=O)NCC(C)(C)N)c(F)cc1F | 48.8% |
| O=C(c1ccc(=O)[nH]n1)N1CCCC1C1CCCC1 (stereo not drawn) | 18% |
| CC(C)n1cnnc1CCNCc1cn(CCC(N)=O)c2ccccc12 | 6.94% |
| COc1cc(N2C[C@H](OCc3cccnc3)[C@H]3OCCC[C@H]32)ncn1 | 10.6% |
| COc1ccc(Cc2nc3c([nH]2)CC(C)(C)CNC3=O)c(OC)c1 | 16.8% |
| CCc1nc(C)c(C(=O)N(C)Cc2cnc3ccccn23)o1 | 10.6% |
| CCc1cc(N2CCC(n3cc(C(=O)NC4CC4)nn3)CC2)ncn1 | 89.3% |
| c1ccc2oc(N3CCCC3Cn3cncn3)nc2c1 (stereo not drawn) | -41.1% |

| Compound | INHIBITION |
| --- | --- |
| O=C(NCc1ccncc1)N1CCSCC1c1ccc(Cl)cc1 (stereo not drawn) | -23.2% |
| CC(C)(C)n1ncc2c1CCCC2NCc1ccc2c(c1)CCO2 (stereo not drawn) | 61% |
| CC(C)(NC(=O)c1cnc(-c2ccccc2F)s1)C(N)=O | -8.9% |
| COCCN1C(=O)[C@@H]2CC[C@H]1CN(C(=O)Cc1ccc(O)c(Cl)c1)C2 | -82.7% |
| CCNC(=O)N(C)C(c1ccccc1)c1ccccn1 (stereo not drawn) | -16% |
| Cc1ccc(C)c(NC(=O)c2n[nH]c(-n3cnnc3)n2)c1 | 36.3% |
| CN(c1ncc(C(=O)Nc2ccccc2)c(N)n1)C1CCCCC1 | 47.2% |
| Cc1ccc(CNC(=O)NC(C)CCS(C)(=O)=O)cc1F (stereo not drawn) | -1.15% |
| Nc1nnnn1NCc1ccccc1C(F)(F)F | -24.6% |
| O=C(NCCCn1nc2ccccn2c1=O)NC(C1CC1)C1CC1 | 16.3% |
| CCOc1ccc(NCC(=O)NCC(=O)N2CCCC2)c(C(F)(F)F)c1 | 16.5% |
| CC(NC(=O)NCc1cc(Br)cs1)c1ccccn1 (stereo not drawn) | 82.6% |
| Cc1ccc(C(=O)N2C[C@@H]3COC[C@]3(COc3cccnc3)C2)cn1 | 23.9% |
| Cc1ccccc1CC(=O)N1CC[C@@](O)(CNS(C)(=O)=O)[C@H](O)C1 | 0.301% |
| COCC(=O)N[C@H](C(=O)NC(C)c1cc(C)ccc1C)C(C)C (stereo partly drawn) | 57.4% |
| Cn1nccc1CCC(=O)N1CCCC(Cc2cccnc2)C1 (stereo not drawn) | 56% |
| COc1ccc(C)cc1S(=O)(=O)N[C@H]1CN(C(C)=O)C[C@@H]1C1CC1 | 35.4% |
| CN(CCNC(=O)c1cnc(-c2ccncc2)nc1)S(C)(=O)=O | 25.1% |
| Cc1nnc(C(NS(=O)(=O)c2cc(C)c(F)cc2F)C(C)C)[nH]1 (stereo not drawn) | 38.9% |
| NCCO[C@H]1C[C@@H](O)C12CCN(C1Cc3ccccc3C1)CC2 | 43% |
| Cn1ccc(CN2CCCC23CCNCC3)n1 | -12.1% |
| O=C(NCC1CC1)[C@H]1CC[C@@H]2[C@@H](CCN2Cc2nccs2)O1 | 46.1% |
| COc1ccc(-c2cn3c(n2)CO[C@@H](CNCc2nccn2C)C3)cc1 | 16.2% |

| Compound | INHIBITION |
| --- | --- |
| CN(C)c1ccc(CNC(=O)Nc2ccc(S(C)(=O)=O)nc2)cc1 | -24.75% |
| CC1(C(N)=O)CN(CC2CCOCC2)CCO1 (stereo not drawn) | 26.3375% |
| O=c1[nH]cnc2c1CCN(S(=O)(=O)c1ccc(OC(F)(F)F)cc1)C2 | -10.1% |
| Cc1cc(CN2CC[C@H]3OCC[C@@]3(C(=O)N3CCOCC3)C2)no1 | 14.6% |
| CSc1ncccc1C(=O)N1C[C@@H]2CC[C@H]1CN(C(=O)N(C)C)C2 | 30.3% |
| O=C(c1cccnc1)N1CCN(CC2CC2)c2ncccc2C1 | -18.4% |
| Cc1noc([C@@H]2C[C@H]3OCC[C@H]3N(Cc3ccoc3)C2)n1 | 15.9% |
| O=C(c1ccc(=O)[nH]c1)N1C[C@H]2CC[C@@H](C1)N(Cc1ccccc1)C2 | -70.7% |
| Cc1ncc(C(=O)N2CCCC(Cc3nccs3)C2)cn1 (stereo not drawn) | 29.3% |
| COc1c(C(=O)NCc2cnn(C)c2C)nnn1Cc1ccccc1 | 40.8% |
| CN(Cc1ccc(F)cc1)C(=O)NCC1(N2CCOCC2)CCSC1 (stereo not drawn) | 36.8% |
| CN(Cc1cc2n(n1)CCN(C(=O)[C@H]1CCCO1)C2)Cc1nccs1 | 50.3% |
| CSCCCN1C[C@@H]2CC[C@H]1CN(Cc1[nH]cnc1C)C2 | 45.8% |
| Cc1cnc(CC2COCCN(C(=O)CN3CCOCC3)C2)cn1 (stereo not drawn) | 16.5% |
| Oc1cc(C2CCCN(Cc3cccs3)C2)nc(-c2ccccn2)n1 (stereo not drawn) | 81.5% |
| Cc1nc(C2CCCN(C(=O)c3cnc(C)s3)C2)no1 (stereo not drawn) | -38% |
| O=C(CCN1CCOC1=O)N(Cc1ccncc1)CC1CCCO1 (stereo not drawn) | 15.7% |
| O=C(c1ccco1)N1CCOCC2(C1)CN(c1ccoc1)C(=O)CO2 (stereo not drawn) | -8.28% |
| CNC(=O)[C@H]1C[C@H]2OCC[C@H]2N(Cc2ccc(C)o2)C1 | 10.3% |
| CCn1ncnc1CN1CCC(CNC(=O)c2cccc(C)n2)C1 (stereo not drawn) | 15.4% |
| O=C(CN1CCOc2ccccc2C1)NCc1cc2n(n1)CCCNC2 | 12.9% |
| CN1[C@@H](C(=O)NCC2CC2)C[C@@H]2CN(Cc3ccsc3)C[C@@H]21 | -9.74% |
